For eight molecules, growth results are on record in PubChem BioAssay (NCI).

Compounds without any hit were thinned out: in the full panel of roughly 83,000, 20% have a hit.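 Compound tested at a single concentration for 48 hours in 96-well plates; a percent growth value below 10 was scored as active.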 A number with no mark means an inactive call. Active and inactive are the calls of the source.

Some test systems named below: SK-MEL-2 melanoma; EKVX NSCLC; SN12C renal; UO-31 renal; TK-10 renal; ACHN renal; CAKI-1 renal; A498 renal; CCRF-CEM leukemia; SR leukemia; RPMI-8226 leukemia; OVCAR-8 ovarian; OVCAR-4 ovarian; SK-OV-3 ovarian; IGROV1 ovarian; OVCAR-3 ovarian; NCI/ADR-RES ovarian; OVCAR-5 ovarian; HS 578T breast.
Common to all, as to experiment: NCI-60 one-dose screen, 48 h (100 = growth as untreated, 0 = no growth, -100 = all killed)
Conditions in all cases: 10 µM unless noted

With `COC(=O)[C@]12CC[C@@H](C)[C@H](C)[C@@H]1C1=CC[C@@H]3[C@@]4(C)C(C=O)=C[C@@](C)(COC(=O)/C=C/c5ccccc5)[C@@H]4[C@H](O)C[C@@]3(C)[C@]1(C)CC2`, the growth is -23.5% (active) in the experiment on SK-MEL-2 melanoma; 26.9% in the experiment with EKVX NSCLC; 3.47% (active) with SN12C renal; 3.64% (active) with UO-31 renal; 26% in the experiment on TK-10 renal; -14.7% (active) in the experiment with ACHN renal. Further, the growth with CAKI-1 renal was 15%; in the experiment on A498 renal, 19.6%; in the experiment on CCRF-CEM leukemia, 16.4%; in the experiment with SR leukemia it was -6.65% (active); in the experiment on RPMI-8226 leukemia it was 1.62% (active); in the experiment on OVCAR-8 ovarian it was 9.9% (active). For the same molecule, the growth with OVCAR-4 ovarian is 21.4%; in the experiment with SK-OV-3 ovarian it was 18.6%; in the experiment with IGROV1 ovarian it was 23.9%; in the experiment with OVCAR-3 ovarian, -75.9% (active); in the experiment on NCI/ADR-RES ovarian, 17.9%.
As to `CCn1c(C)nc2cc(C(N)=O)ccc21`, the growth in the experiment with SK-MEL-2 melanoma was 96%; in the experiment with EKVX NSCLC, 142%; in the experiment with SN12C renal, 98.1%; in the experiment on UO-31 renal it was 91.5%; in the experiment on TK-10 renal, 98%; in the experiment on ACHN renal, 96.7%. Also, the growth in the experiment with CAKI-1 renal was 143%; with A498 renal, 107%; in the experiment on CCRF-CEM leukemia, 95.4%; in the experiment with SR leukemia, 104%; with RPMI-8226 leukemia, 80.9%; in the experiment with OVCAR-8 ovarian it was 96.2%. The growth in the experiment with OVCAR-5 ovarian is 92.6%; in the experiment on OVCAR-4 ovarian it was 98.2%; in the experiment on SK-OV-3 ovarian, 105%; in the experiment on IGROV1 ovarian, 109%; with OVCAR-3 ovarian it was 105%; in the experiment on NCI/ADR-RES ovarian, 97%.
Regarding `CC(CCc1ccc(Cl)c(Cl)c1)NCc1ccc(C(C)(C)C)cc1` (configuration not stated), the growth in the experiment on SK-MEL-2 melanoma was 105%; in the experiment with EKVX NSCLC, 102%; in the experiment on SN12C renal, 91.9%; in the experiment with UO-31 renal, 78.6%; in the experiment with TK-10 renal it was 78.4%; with ACHN renal it was 92.7%. In addition, the growth in the experiment on CAKI-1 renal was 85.9%; with A498 renal it was 90.8%; with CCRF-CEM leukemia, 77.2%; in the experiment with SR leukemia, -10.5% (active); with RPMI-8226 leukemia, 74.5%; in the experiment on OVCAR-8 ovarian, 85.8%. In addition, the growth in the experiment with OVCAR-5 ovarian is 91.3%; in the experiment on OVCAR-4 ovarian, 88.1%; in the experiment with SK-OV-3 ovarian it was 93.6%; with IGROV1 ovarian, 90.3%; in the experiment with OVCAR-3 ovarian, 98.2%; in the experiment on HS 578T breast, 85.2%. In addition, in the experiment with NCI/ADR-RES ovarian, the growth is 86.3%.
In the case of `Cc1cc(NCc2cc(Nc3ccnc4cc(Cl)ccc34)ccc2F)nc(N2CCOCC2)n1`, the growth with SK-MEL-2 melanoma is 84.6%; with EKVX NSCLC, 54.3%; in the experiment on SN12C renal it was 31.4%; in the experiment with UO-31 renal it was -47.8% (active); in the experiment on TK-10 renal, -10.4% (active); in the experiment on ACHN renal, -79.5% (active). Besides, the growth was 60.3% with CAKI-1 renal; 51.7% with A498 renal; 1.04% (active) in the experiment on CCRF-CEM leukemia; -13% (active) in the experiment with SR leukemia; 29.4% in the experiment on RPMI-8226 leukemia; 36.3% in the experiment with OVCAR-8 ovarian. For the same molecule, the growth with OVCAR-5 ovarian was 76.5%; in the experiment on OVCAR-4 ovarian, 7.29% (active); in the experiment with SK-OV-3 ovarian, 0.55% (active); in the experiment on IGROV1 ovarian, 49.7%; with OVCAR-3 ovarian, 16.1%; with HS 578T breast, 16.5%. In addition, the growth in the experiment on NCI/ADR-RES ovarian was 25%.
Consider `CCOC(=O)c1c(-c2ccc(Cl)cc2)c(C#N)c(=O)n(-c2ccccc2CC)c1N`, for which the growth is 114% with SK-MEL-2 melanoma; 90.6% in the experiment on EKVX NSCLC; 92.1% in the experiment with SN12C renal; 71.6% in the experiment on UO-31 renal; 117% in the experiment on TK-10 renal; 89.5% in the experiment with ACHN renal. The growth was 105% in the experiment with CAKI-1 renal; 97.5% in the experiment with A498 renal; 17.7% in the experiment with CCRF-CEM leukemia; 69.3% in the experiment with RPMI-8226 leukemia; 87.1% in the experiment with OVCAR-8 ovarian; 92.6% in the experiment with OVCAR-5 ovarian. The growth in the experiment with OVCAR-4 ovarian was 98.1%; in the experiment on SK-OV-3 ovarian it was 102%; in the experiment with IGROV1 ovarian it was 99.8%; in the experiment with OVCAR-3 ovarian, 87.8%; in the experiment with HS 578T breast, 102%; with NCI/ADR-RES ovarian it was 91.9%.
As for `c1c[nH]c(CNC2CCCCC2)c1`, the growth is 115% with SK-MEL-2 melanoma; 108% in the experiment with EKVX NSCLC; 107% with SN12C renal; 89.8% with UO-31 renal; 120% with TK-10 renal; 98.1% in the experiment on ACHN renal. Further, the growth in the experiment with CAKI-1 renal is 96.1%; in the experiment on A498 renal, 91.3%; with CCRF-CEM leukemia, 96.6%; with SR leukemia, 144%; in the experiment with RPMI-8226 leukemia it was 103%; with OVCAR-8 ovarian, 102%. Also, the growth was 101% in the experiment on OVCAR-5 ovarian; 111% in the experiment on OVCAR-4 ovarian; 102% in the experiment on SK-OV-3 ovarian; 107% with IGROV1 ovarian; 98.1% with OVCAR-3 ovarian; 102% in the experiment on HS 578T breast. Further, in the experiment on NCI/ADR-RES ovarian, the growth is 99.1%.
Consider `CC(C)(C)n1cc(-c2ccnc(NCCCNS(=O)(=O)c3ccccc3)c2)c(-c2ccccc2)n1`, for which the growth in the experiment with SK-MEL-2 melanoma is 98.7%; with EKVX NSCLC it was 70.7%; in the experiment with SN12C renal it was 78.2%; in the experiment on UO-31 renal, 59%; in the experiment on TK-10 renal, 94.1%; in the experiment on ACHN renal it was 97.2%. Further, the growth in the experiment with CAKI-1 renal is 80.9%; with A498 renal, 39.7%; in the experiment on CCRF-CEM leukemia, 42.6%; in the experiment with SR leukemia, 31.7%; in the experiment with RPMI-8226 leukemia, 65.5%; with OVCAR-8 ovarian, 68.9%. Besides, the growth in the experiment on OVCAR-5 ovarian is 94%; in the experiment with OVCAR-4 ovarian it was 70.4%; with SK-OV-3 ovarian, 85.1%; in the experiment on IGROV1 ovarian it was 78.3%; in the experiment with OVCAR-3 ovarian, 83.9%; in the experiment on NCI/ADR-RES ovarian it was 74.6%.
On to `C#CCOc1nc(C)cc(C)c1C#N`, for which the growth is 111% with SK-MEL-2 melanoma; 97.1% in the experiment on EKVX NSCLC; 104% with SN12C renal; 86.5% with UO-31 renal; 95.9% with TK-10 renal; 99.7% in the experiment on ACHN renal. Moreover, the growth with CAKI-1 renal is 90.6%; in the experiment on A498 renal, 87.7%; with CCRF-CEM leukemia, 109%; in the experiment with SR leukemia, 91.8%; in the experiment on RPMI-8226 leukemia, 111%; in the experiment on OVCAR-8 ovarian, 102%. For the same molecule, the growth in the experiment on OVCAR-5 ovarian was 95.1%; in the experiment on OVCAR-4 ovarian, 100%; with SK-OV-3 ovarian it was 101%; with IGROV1 ovarian, 102%; with OVCAR-3 ovarian, 110%; in the experiment on HS 578T breast, 101%. In addition, in the experiment with NCI/ADR-RES ovarian, the growth was 103%.
